From PubChem BioAssay (NCI) come the findings set out here.

Among the test systems are RPMI-8226 leukemia; OVCAR-8 ovarian; OVCAR-5 ovarian; OVCAR-4 ovarian; SK-OV-3 ovarian; IGROV1 ovarian; OVCAR-3 ovarian; HS 578T breast; T-47D breast; BT-549 breast; MDA-MB-435 melanoma; SW-620 colon; MCF7 breast; HCT-116 colon; HCC-2998 colon; KM12 colon; NCI/ADR-RES ovarian.
Holding throughout (test): NCI-60 one-dose screen, 48 h (100 = growth as untreated, 0 = no growth, -100 = all killed)
What all share (settings): 10 µM unless noted

Compounds without any hit were thinned out: in the full panel of roughly 83,000, 20% have a hit.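 For each line, cells grew in 96-well plates with the test compound present at a single concentration for 48 hours.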 A number with no mark means an inactive call. Activity calls are given as the source filed them. The calls were made as follows: active = growth percent below 10; inactive = the rest.

As for `COc1cc(C(=O)/C=C/c2sc(Cl)nc2Cl)cc(OC)c1OC`, the growth in the assay on RPMI-8226 leukemia was -38% (active); in the assay on OVCAR-8 ovarian, 33.6%; with OVCAR-5 ovarian, 77.1%; in the assay with OVCAR-4 ovarian it was 57.2%; with SK-OV-3 ovarian it was 97.7%; with IGROV1 ovarian it was 25.5%. In addition, the growth in the assay on OVCAR-3 ovarian is -95.5% (active); in the assay on HS 578T breast, 71.3%; in the assay on T-47D breast, 28.2%; in the assay on BT-549 breast, 86.2%; in the assay on MDA-MB-435 melanoma, 98.5%; with SW-620 colon, -61% (active). For the same compound, the growth in the assay on MCF7 breast is -68.1% (active); in the assay with HCT-116 colon, -54.3% (active); in the assay on HCC-2998 colon, -58.3% (active); in the assay on KM12 colon it was 28.4%.
As to `C=C1CC[C@H](C(C)C)[C@@H]2[C@H]1[C@H]1CC(=C)[C@@H](O)CC[C@@](C)(O)[C@@H]2O1`, the growth with RPMI-8226 leukemia is 93.3%; in the assay on OVCAR-8 ovarian, 99.4%; in the assay on OVCAR-5 ovarian, 79.5%; with OVCAR-4 ovarian, 98.5%; in the assay on SK-OV-3 ovarian it was 109%; in the assay with OVCAR-3 ovarian it was 101%. In addition, the growth was 92.4% with HS 578T breast; 85.9% in the assay with NCI/ADR-RES ovarian; 97.1% with T-47D breast; 99.2% in the assay on BT-549 breast; 96.8% in the assay on MDA-MB-435 melanoma; 96.7% with SW-620 colon. Also, the growth in the assay with MCF7 breast is 97%; in the assay on HCT-116 colon, 86.2%; in the assay with HCC-2998 colon it was 77.9%; in the assay with KM12 colon it was 96.3%.
Consider `N/C(=N\c1nc2ccccc2s1)NC(=O)Nc1cccc2ccccc12`, for which the growth in the assay on RPMI-8226 leukemia was 13.8%; in the assay with OVCAR-8 ovarian, 32.9%; in the assay on OVCAR-5 ovarian, 41.1%; in the assay with OVCAR-4 ovarian, 60.8%; in the assay with SK-OV-3 ovarian, 40.4%; in the assay with OVCAR-3 ovarian, -14.2% (active). The growth in the assay with HS 578T breast is 16.6%; in the assay on NCI/ADR-RES ovarian, -7.24% (active); in the assay on T-47D breast it was 38.5%; in the assay on BT-549 breast, 71.6%; with MDA-MB-435 melanoma, -27.7% (active); in the assay on SW-620 colon it was 19.7%. Moreover, the growth was 23.1% with MCF7 breast, 0.264% (active) in the assay on HCT-116 colon, 38.9% in the assay on HCC-2998 colon and 14.7% in the assay on KM12 colon.
For the compound `Cc1ccc2nc(NC(=O)CSc3nc(Cl)c(C#N)c(-c4ccccc4)n3)sc2c1`, the growth in the assay with RPMI-8226 leukemia is 96.9%; in the assay on OVCAR-8 ovarian, 98.3%; in the assay on OVCAR-5 ovarian it was 104%; in the assay with OVCAR-4 ovarian, 105%; in the assay with SK-OV-3 ovarian, 95.7%; in the assay with IGROV1 ovarian it was 93.3%. For the same compound, the growth is 107% in the assay with OVCAR-3 ovarian; 95.9% in the assay on HS 578T breast; 89.1% with T-47D breast; 103% in the assay on BT-549 breast; 98.8% with MDA-MB-435 melanoma; 103% in the assay on SW-620 colon. Besides, the growth is 91.7% with MCF7 breast, 102% with HCT-116 colon, 108% in the assay on HCC-2998 colon and 110% in the assay on KM12 colon.
In the case of `O=C(O)C(c1ccccc1)N1C(=O)CSC1=S` (configuration not stated), the growth is 114% with RPMI-8226 leukemia; 101% with OVCAR-8 ovarian; 101% in the assay on OVCAR-5 ovarian; 109% in the assay with OVCAR-4 ovarian; 101% in the assay on SK-OV-3 ovarian; 107% in the assay on IGROV1 ovarian. Also, the growth is 106% in the assay on OVCAR-3 ovarian; 100% in the assay with HS 578T breast; 97.7% in the assay on T-47D breast; 94.2% with BT-549 breast; 99.5% in the assay on MDA-MB-435 melanoma; 103% in the assay on SW-620 colon. Further, the growth in the assay with MCF7 breast was 93.8%; in the assay with HCT-116 colon, 102%; in the assay on HCC-2998 colon it was 112%; in the assay on KM12 colon it was 102%.
In the case of `c1ccc(Cc2nn3cc(-c4ccccc4)nc3s2)cc1`, the growth in the assay with RPMI-8226 leukemia is 98.3%; with OVCAR-5 ovarian, 109%; with OVCAR-4 ovarian it was 106%; in the assay with SK-OV-3 ovarian, 112%; in the assay with IGROV1 ovarian, 106%; in the assay with OVCAR-3 ovarian it was 105%. Further, the growth was 115% in the assay on HS 578T breast; 102% with NCI/ADR-RES ovarian; 87.6% in the assay on T-47D breast; 102% with BT-549 breast; 114% in the assay on MDA-MB-435 melanoma; 109% with SW-620 colon. Also, the growth in the assay on MCF7 breast is 87.2%; in the assay with HCT-116 colon, 78.9%; in the assay with HCC-2998 colon, 103%; in the assay on KM12 colon it was 96.5%.
Turning to `Cn1cc(C(=O)c2nc(-c3cn(C)c4ccc(F)cc34)no2)c2cc(F)ccc21`, the growth with RPMI-8226 leukemia is 91.1%; in the assay on OVCAR-8 ovarian, 95.5%; in the assay with OVCAR-5 ovarian, 85.9%; with OVCAR-4 ovarian, 90.8%; in the assay on SK-OV-3 ovarian, 81%; in the assay with OVCAR-3 ovarian, 98.4%. The growth was 87% with HS 578T breast; 102% in the assay with NCI/ADR-RES ovarian; 91.2% in the assay on T-47D breast; 106% in the assay on BT-549 breast; 111% with MDA-MB-435 melanoma; 90.6% in the assay on SW-620 colon. The growth in the assay with MCF7 breast is 47.3%; in the assay with HCT-116 colon, 98.1%; in the assay on HCC-2998 colon it was 84.6%; in the assay with KM12 colon it was 95.2%.
